Screens: PubChem, National Center for Advancing Translational Sciences (NCATS)
This is a sample that favours compounds with a hit; in the whole collection about 3.8% have one here.
PLK1 PBD block: blocks phosphopeptide binding to human PLK1 polo-box domain. Potency, µM, for inactives: max response, negative = inhibition, most hits filed as inhibitors. Plk1 PBD binding of FITC phosphopeptide, fluorescence polarization. actives 2.8% (n = 360,000); also: potency is read from the fitted curve at half-maximal effect; series mostly up to about 57 µM; % is scaled to controls: 0 for no effect and ±100 for the full control effect; nearly all actives have a fitted effect of over 65% in size
hERG WT inh: blocks the wildtype human KCNH2 potassium channel. actives 0.37% (n = 340,000). Q12809. activity change, % at 1.84 µM. U2OS, BacMam KCNH2, thallium flux FluxOr; hits give low values;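 active = maximum activity change below -70%; inconclusive = maximum activity change between -70% and -50%; inactive = maximum activity change above -50%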; also: % is scaled to controls: 0 for no effect and ±100 for the full control effect
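U2OS cells were transduced with wild-type KCNH2 virus (2.03 x 10^8 / mL) for 4 h at room temperature, then cultured overnight at 37 C. Thallium flux was read with FluxOr dye. Rate constants were normalized to DMSO controls.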
MBNL1-CUG inh: blocks human MBNL1 binding to CUG repeat RNA; TR-FRET MBNL1-His/biotin-(CUG)12 binding, 665/545 ratio; Potency, µM (highest dose often 57.5 µM), for inactives: at the top dose activity change, negative = inhibition, most hits filed as inhibitors; actives 0.036% (n = 280,000); Q9NR56; AID 2675; active = well fitted inhibition curve with a large enough effect in the signal ratio, with a control signal flat, not every such curve was filed as active; inconclusive = small, poorly fitted or top-dose-only effect, or effect the other way, or a change in a side signal; inactive = no such curve, though single readings can be large or run the other way; the % refers to the signal ratio; also: potency is read from the fitted curve at half-maximal effect; % is scaled to controls: 0 for no effect and ±100 for the full control effect
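Ratiometric TR-FRET (665 over 545 nm, excitation 340 nm) tracks disruption of MBNL1-His/biotin-(CUG)12 complex after 60 min at room temperature, with compounds at 92 nM to 58 uM final.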
KCNH2 3.1 block: KCNH2 3.1 (human) potassium channel inhibition; U2OS KCNH2 3.1, thallium flux FluxOr; hits give low values; AID 720553; activity change, % (tested at about 1.8 µM); actives 0.95% (n = 340,000);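 active = maximum activity change below -70%; inconclusive = maximum activity change from -70% to -50%; inactive = maximum activity change above -50%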;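 also: thallium influx rate constant from kinetic fluorescence after stimulation buffer; % is scaled to controls: 0 for no effect and ±100 for the full control effect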
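We transduce U2OS cells with the mutant 3.1 virus, culture them overnight, load FluxOr with Red40 quencher for 45 min, then add stimulation buffer and read kinetically for 2 min to derive a normalized rate constant.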
CBFb-RUNX1 inh: blocks binding between human CBF-beta and RUNX1. AlphaScreen CBFb-His/RUNX1-biotin binding, biochemical. Q01196+Q13951. Potency, µM (highest dose often 59.8 µM), without a hit: at the highest dose activity, negative = inhibition, actives largely listed as inhibitors. 230,000 tested, under 10 active; also: % of control where 0% means no effect
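Proteins preincubated together for 20 min at RT before compound addition; 15 min later, nickel and streptavidin beads were added and left 90 min prior to AlphaScreen measurement.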
VDR inhibitor: blocks the human vitamin D receptor | P11473 | VDR-SRC2-3 peptide fluorescence polarization, 2 h | Potency, µM, without a hit: max response, negative = inhibition, usual class: inhibitors | actives 0.93% (n = 400,000); also: potency is read from the fitted curve at half-maximal effect; % is scaled to controls: 0 for no effect and ±100 for the full control effect
Target sequence (P11473 whole entry, looked up): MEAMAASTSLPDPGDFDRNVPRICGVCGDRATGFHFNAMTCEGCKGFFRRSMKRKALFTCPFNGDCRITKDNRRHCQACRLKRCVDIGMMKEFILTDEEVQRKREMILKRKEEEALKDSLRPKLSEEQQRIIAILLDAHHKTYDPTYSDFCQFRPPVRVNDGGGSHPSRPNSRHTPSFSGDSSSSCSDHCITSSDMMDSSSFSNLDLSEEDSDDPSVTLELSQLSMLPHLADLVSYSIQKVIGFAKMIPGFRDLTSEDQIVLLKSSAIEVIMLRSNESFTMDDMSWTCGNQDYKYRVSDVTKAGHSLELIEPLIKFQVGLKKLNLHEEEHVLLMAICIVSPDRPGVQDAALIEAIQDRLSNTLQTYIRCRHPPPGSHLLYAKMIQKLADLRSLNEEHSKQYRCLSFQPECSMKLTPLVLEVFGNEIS
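Measured by FP: displacement of SRC2-3 coactivator peptide from VDR by library compounds, following a two-hour ambient incubation.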
Active calls of the source: *; ? = inconclusive; nt = no result given; [ ] = remark or other dose. Unless noted, calls follow the shape of the dose curve; as a rule, active = well fitted curve in the direction sought with a large enough effect; inconclusive = small, poorly fitted or top-dose-only effect, or another doubt; inactive = no such curve, though single readings can be large; an effect the other way counts as inactive or inconclusive.

SMILES | PLK1 PBD block | hERG WT inh | MBNL1-CUG inh | KCNH2 3.1 block | CBFb-RUNX1 inh | VDR inhibitor
COC(=O)c1c(Oc2ccc(C(C)=O)cc2)nnc(-c2ccccc2)c1-c1ccccc1 | nt | nt | nt | nt | nt | 18%
COc1cccc(CNC(=O)CCNS(=O)(=O)c2ccc3c(c2)CC(C)N3C(C)=O)c1 (stereo unspecified) | 27µM* | -15 | -4% | -5 | nt | ?
O=C1N=c2ccccc2=C1c1c(O)[nH]c2c(C(F)(F)F)cccc12 | 27µM* | -31 | 2% | -7 | nt | 35µM*
COC(=O)N1CCN(/[N+]([O-])=N/Oc2ccc([N+](=O)[O-])cc2[N+](=O)[O-])CC1 | nt | nt | nt | nt | 16% | ?
Cc1ccc(C(=O)NNS(=O)(=O)c2ccccc2[N+](=O)[O-])cc1 | 27µM* | 1 | -28% | 1 | -4% | -2%
Nc1c(C(=O)O)sc2nc(-c3ccccc3)cc(-c3ccc(Cl)cc3)c12 | ? | -2 | nt | -2 | -4% | -28%
CC(/C=C/C(=O)c1ccc(C)cc1)=C\c1ccccc1 | -4% | -13 | -12% | nt | 4% | -3%
CC1CC(C)CN(C(=O)Nc2ccc(Br)cc2)C1 (stereo unspecified) | 30µM* | -4 | 5% | -36 | 6% | -12%
COc1ccccc1NC(=O)COn1nnc2ccc(S(=O)(=O)N3CCOCC3)cc21 | 19µM* | 4 | nt | 13 | 14% | -28%
Cc1cccc(OCCSc2nc(N)cc(N)n2)c1 | 3.8µM* | -5 | -6% | 19 | -4% | ?
Fc1ccc2[nH]c(-c3cccs3)cc2c1 | nt | nt | nt | nt | nt | 10%
Cc1ccc(NCSc2ccc(Cl)cc2)cc1 | -18% | -3 | nt | -1 | nt | -7%
CCOc1ccc(CCNC(=O)C2CCC(CNS(=O)(=O)c3ccc(Cl)cc3)CC2)cc1OCC (stereo unspecified) | nt | nt | nt | nt | nt | 0%
CCCCCNC(=O)C1CCC(Cn2c(=O)c3sccc3n(CC)c2=O)CC1 (stereo unspecified) | nt | nt | nt | nt | nt | -7%
Cc1ccc2cc(CCNC(=O)c3cc4ccccc4o3)c(=O)[nH]c2c1C | -1% | 2 | -1% | -2 | 8% | -2%
COc1ccc(-c2onc(C)c2C)cc1S(=O)(=O)Nc1ccc(OC(F)(F)F)cc1 | nt | nt | nt | nt | nt | 2%
COc1cc(C)c2c(c1C=O)Oc1c(c(C)c(O)c3c1C(O)OC3=O)OC2=O (stereo unspecified) | -24% | 20 | ? | -3 | ? | 45µM*
CCCCN(C(=O)c1cc(S(=O)(=O)N2CCOCC2)ccc1F)c1c(N)n(CCCC)c(=O)[nH]c1=O | -4% | 0 | nt | -7 | nt | -7%
CC(C)(CO)NCc1ccc(Br)cc1 | 19µM* | -5 | ? | -34 | 8% | 28µM*
CC1CCC(NC(=O)CCS(=O)(=O)c2ccc3c(c2)CC(C)N3C(=O)C2CC2)CC1 (stereo unspecified) | 30µM* | 7 | -1% | 17 | nt | -9%
CCc1nn(CC(=O)NCCC(C)C)c(=O)c2cc3occc3n12 | nt | nt | nt | nt | nt | 6%
O=C(Nc1cccc(C(F)(F)F)c1)c1ccc2nc(-c3ccco3)c(-c3ccco3)nc2c1 | 5.3µM* | -6 | ? | 6 | ? | 20µM*
O=C(/C=C/c1cc(Br)ccc1F)OCC(=O)N1CCCC1 | 2% | -4 | nt | -16 | nt | -10%
CCC(=O)Nc1sc(C(=O)Nc2ccccc2F)c(C)c1C(=O)OC | 3% | -3 | 62% | -7 | 1% | 5%
O=C(COC(=O)CSc1ccc([N+](=O)[O-])cc1)NC1CCCCCCC1 | 24µM* | 10 | nt | -18 | nt | ?
SMILES | PLK1 PBD block | hERG WT inh | MBNL1-CUG inh | KCNH2 3.1 block | CBFb-RUNX1 inh | VDR inhibitor
O=C(Cl)COCc1ccccc1 | nt | nt | nt | nt | 2% | 0%
COc1cc(/C=C(/C#N)C(=O)c2c(C)[nH]c3ccccc23)ccc1OCC#N | 0% | 6 | 2% | -10 | 1% | -20%
COc1ccc(CNc2nc(NCc3ccc(OC)cc3)c3ncn(C(C)C)c3n2)cc1 | nt | nt | nt | nt | ? | -5%
Cc1ccc(C2=NNC(=Nc3ccc(F)cc3)SC2)cc1 | ? | -2 | 11% | 1 | ? | -3%
CCc1nn2c(=O)cc(COC(=O)c3ccccc3NC(=O)c3cccs3)nc2s1 | nt | nt | nt | nt | nt | 12%
COc1ccc(CC2(CO)CCN(Cc3ccc(NC(C)=O)cc3)CC2)cc1 | ? | -2 | 5% | -23 | 11% | -3%
Cc1ccc(C(=O)N/C(=C\c2cn(S(=O)(=O)N(C)C)c3ccccc23)C(=O)NCCCn2ccnc2)cc1 | 30µM* | 2 | 23% | -32 | nt | -19%
O=C(O)c1cc(N=Nc2ccc(-c3ccc(N=Nc4ccc(O)c(C(=O)O)c4)cc3)cc2)ccc1O | nt | nt | nt | nt | nt | 13µM*
c1ccc(CNc2oc(-c3ccccc3)nc2-c2ccccc2)cc1 | nt | nt | nt | nt | 13% | 14µM*
CSc1ccc(C(c2c(C)[nH][nH]c2=O)c2c(C)[nH][nH]c2=O)cc1 | ? | -5 | ? | 8 | nt | -28%
CCOC(=O)c1c(C)oc2ncnc(Nc3ccc(F)cc3Cl)c12 | nt | nt | nt | nt | nt | 13%
CC(=O)O[C@@H]1C(CO[Si](C)(C)C(C)(C)C)=C(Br)C(=O)[C@@H]2O[C@]12C | nt | nt | nt | nt | -1% | 25µM*
CSC1=C(C#N)C(=O)NC(c2ccccc2O)S1 (stereo unspecified) | 2.1µM* | 0 | -4% | 1 | 6% | -15%
CC(C)C[C@H](NC(=O)[C@H](Cc1ccccc1)NC(=O)[C@@H]1CCCN1C(=O)[C@H](CC(=O)O)NC(=O)[C@@H]1CCC(=O)N1)C(=O)N[C@@H](CCCN=C(N)N)C(=O)N[C@@H](Cc1ccccc1)C(N)=O | nt | nt | nt | nt | 4% | 11%
CCOC(=O)c1c(NC(C)=O)c2c3c(sc2n1Cc1nc(-c2ccccc2OCC)oc1C)CCCC3 | nt | nt | nt | nt | nt | -14%
Cc1ccc(NC(=O)CN2C(=O)c3cccnc3Oc3ccc(Cl)cc32)cc1 | nt | nt | nt | nt | nt | -1%
CSc1nc2c(c(=O)[nH]c(=O)n2C)n1Cc1ccc(Cl)cc1 | 6µM* | -1 | 1% | -5 | nt | 89µM*
CCCN1C(=O)S/C(=C\c2ccc(N3CCOCC3)cc2C)C1=O | nt | nt | 5% | nt | 3% | nt
O=C(O)CCN1C(=O)/C(=C2\C(=O)N(Cc3ccc(F)cc3)c3ccccc32)SC1=S | 19µM* | 6 | -9% | 9 | nt | ?
CCCNC(=O)Nc1ccc(NC(C)=O)cc1 | 11µM* | nt | -7% | 9 | 1% | -19%
Cc1c(CCC(=O)O)c(=O)oc2c(C)c3occ(-c4ccc(Cl)cc4)c3cc12 | 30µM* | -12 | -5% | 2 | nt | ?
COc1ccc(NC(=O)C(c2ccccc2)N2CCN(c3ccccn3)CC2)cc1Cl (stereo unspecified) | -1% | 15 | nt | -109* | -21% | 9%
CS(=O)(=O)Nc1nnc(C2CCCC2)s1 | 19µM* | 11 | -27% | 2 | 0% | 1%
Cc1cccc(C)c1Nc1c(-c2ccccc2F)nc2cccc(C)n12 | nt | nt | nt | nt | nt | -12%
